{"source": "PubChem BioAssay AID687016", "about": "(The Scripps Research Institute Molecular Screening Center, 2013)", "note": "Values joined by “and” are separate entries in the source; they are usually repeats but may differ in a detail not shown here. Identical values can stand only once. Out of some 370,000 compounds screened, about 2,800 (0.76%) were called active. No stated cut-off is given here; in the data, active means inhibition above about 21%; inactive means the rest. Many of the other results were omitted from the sample, so actives are more common in it than they were. More than one record can exist for a structure, and the calls need not agree.", "data": [{"target": "E3 ubiquitin-protein ligase UHRF1 (Homo sapiens) (UniProt Q96T88)", "sequence (Q96T88 whole entry, looked up, the tested form may be a part)": "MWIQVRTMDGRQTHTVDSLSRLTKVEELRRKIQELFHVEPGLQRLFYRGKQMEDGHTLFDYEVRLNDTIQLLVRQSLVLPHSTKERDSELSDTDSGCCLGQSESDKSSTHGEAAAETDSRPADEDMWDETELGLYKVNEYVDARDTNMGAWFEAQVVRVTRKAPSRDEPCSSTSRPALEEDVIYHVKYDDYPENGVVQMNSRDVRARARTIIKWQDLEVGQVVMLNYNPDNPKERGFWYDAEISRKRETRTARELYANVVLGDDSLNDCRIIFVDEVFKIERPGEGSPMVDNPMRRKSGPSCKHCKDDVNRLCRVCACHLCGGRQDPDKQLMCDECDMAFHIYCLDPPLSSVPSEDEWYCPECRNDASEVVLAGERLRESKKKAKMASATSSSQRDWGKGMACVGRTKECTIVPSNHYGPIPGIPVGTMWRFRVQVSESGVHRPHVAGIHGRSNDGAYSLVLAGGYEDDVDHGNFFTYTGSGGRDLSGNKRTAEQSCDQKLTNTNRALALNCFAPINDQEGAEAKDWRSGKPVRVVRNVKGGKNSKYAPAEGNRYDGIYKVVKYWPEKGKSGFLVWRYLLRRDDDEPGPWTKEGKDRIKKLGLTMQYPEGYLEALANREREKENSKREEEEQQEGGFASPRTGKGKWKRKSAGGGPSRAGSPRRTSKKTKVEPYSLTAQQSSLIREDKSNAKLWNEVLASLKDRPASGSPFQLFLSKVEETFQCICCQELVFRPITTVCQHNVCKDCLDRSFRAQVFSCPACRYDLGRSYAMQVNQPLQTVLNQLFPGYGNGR", "assay": "blockers of UHRF1 binding to methyl-oligo – biochemical, TR-FRET, human UHRF1, single concentration, counter-screen for MBD2 inhibitor project, primary screen (AID 687016);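 further: UHRF1 SRA domain binding a hemimethylated CpG hairpin DNA probe; 0% = median of test compound wells and 100% = reference inhibitor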", "details": "UHRF1 binding to methylated oligo, at 4.4 µM, stronger effect = higher value", "values": [{"compound": "COc1cccc(C2=CC(=O)C[C@H](c3ccc(F)cc3)C2)c1OC", "inhibition": "-0.67% (inactive)"}, {"compound": "COc1ccc(Cn2cc(COC(=O)N(C)Cc3ccccc3)nn2)cc1", "inhibition": "1.11% (inactive)"}, {"compound": "CCCCCCCCCOC1OC(CO)C(O)C(O)C1NC(C)=O", "note": "(stereo not given)", "inhibition": "53.3% (active)"}, {"compound": "CCOc1cc2[nH]c(=S)n(CCN3CCCCC3C)c(=O)c2cc1OCC", "note": "(stereo not given)", "inhibition": "66% (active)"}, {"compound": "COC(=O)[C@]12C[C@H](CC(=O)NCCC(C)C)C(=O)N(CCc3ccc(OC)c(OC)c3)C1=C[C@H](C(C)(C)C)O[C@@H]2C", "inhibition": "34.2% (active)"}, {"compound": "C[C@H]1CN([C@@H](C)CO)S(=O)(=O)c2ccc(-c3cccc(F)c3)cc2O[C@@H]1CN(C)C", "inhibition": "0.38% (inactive)"}, {"compound": "COC(=O)[C@]12C[C@H](CC(=O)NCc3ccccc3)C(=O)N(CCc3ccc(OC)c(OC)c3)C1=C[C@H](C(C)(C)C)O[C@@H]2C", "inhibition": "-1.24% (inactive)"}, {"compound": "C=C(C)C#CC(Cc1ccccc1)NCC1CC1", "note": "(stereo not given)", "inhibition": "-0.06% (inactive)"}, {"compound": "COc1ccc(CN2C(=O)N3Cc4cc(OC)ccc4C3CS2(=O)=O)cc1", "note": "(stereo not given)", "inhibition": "-0.8% (inactive)"}, {"compound": "COc1cccc(CN(C)C(=O)CC[C@H]2O[C@@H](n3cnc4c(NC(=O)c5ccccc5)ncnc43)[C@H](O)[C@@H]2O)c1", "inhibition": "0.17% (inactive)"}, {"compound": "COc1ccc(N2CCN(C(=O)c3cccs3)CC2)cc1", "inhibition": "-7.02% (inactive)"}, {"compound": "O=C(COC(=O)c1cccc(Cl)c1)NC(=O)NCc1ccccc1", "inhibition": "-0.3% (inactive)"}, {"compound": "FC(F)(F)c1cccc(Cn2ccc3ccc(-c4ccc5ccn(Cc6ccccc6)c5c4)cc32)c1", "inhibition": "0.27% (inactive)"}, {"compound": "Nc1ncnc2c1ncn2C1OC(CO)CC1O", "note": "(stereo not given)", "inhibition": "60.9% (active)"}, {"compound": "Cc1cc2c(cc1C)N(Cc1ccccc1)C1=NCCCN12", "inhibition": "-2.05% (inactive)"}, {"compound": "O=C(Cn1c[n+](CC(=O)c2ccc([N+](=O)[O-])cc2)cn1)c1ccc([N+](=O)[O-])cc1", "inhibition": "50.5% (active) and -2.04% (inactive)"}, {"compound": "CCOc1cc(N2CCOCC2)c(OCC)cc1NC(=O)C1=NN(c2cccc(C)c2)C(=O)CC1", "inhibition": "0.92% (inactive)"}, {"compound": "C=C1C(C(C)C)N(C)C2=NC(c3ccccc3)CC(=O)N12", "note": "(stereo not given)", "inhibition": "-0.97% (inactive)"}, {"compound": "CCCC[C@H](C(=O)N(CC)c1ccccc1)[C@@H](O)c1ccc2ccccc2c1", "inhibition": "-2.02% (inactive)"}, {"compound": "COC(=O)C1CN(CC(C)C)CCS(=O)(=O)N1Cc1ccc(F)cc1", "note": "(stereo not given)", "inhibition": "0.32% (inactive)"}, {"compound": "COc1cc(C(=O)OC2CCOC2=O)c([N+](=O)[O-])cc1OC", "note": "(stereo not given)", "inhibition": "22.8% (active)"}, {"compound": "NC(=O)c1ccc(CN2CCC(Cc3ccccc3)CC2)cc1", "inhibition": "-0.37% (inactive)"}, {"compound": "O=C(CSc1nnc(-c2ccccn2)n1-c1ccccc1)Nc1ccc2cn[nH]c2c1", "inhibition": "-1.24% (inactive)"}, {"compound": "CS(=O)(=O)c1cccc(-c2ccc3nncn3c2)c1", "inhibition": "4.75% (inactive)"}, {"compound": "CC(=O)C1(C(=O)Nc2nccs2)CC(c2ccccc2C(F)(F)F)=NO1", "note": "(stereo not given)", "inhibition": "-0.55% (inactive)"}, {"compound": "Cc1nn(-c2ccccc2)c(-n2cccc2)c1C(=O)O", "inhibition": "1.78% (inactive)"}, {"compound": "O=C(CSc1nc2ccccc2s1)NN=Cc1ccc(O)cc1O", "inhibition": "-4.05% (inactive)"}, {"compound": "O=C(O)CCCn1cc(NC(=O)COc2cccc(Cl)c2)cn1", "inhibition": "5.22% (inactive)"}, {"compound": "COc1ccc(C(=O)OCCN(C)C2CN(Cc3cn(Cc4cccc(C)c4)nn3)S(=O)(=O)C2)cc1OC", "note": "(stereo not given)", "inhibition": "13.8% (inactive)"}, {"compound": "CCCCn1c(N)c(N(CC(C)C)C(=O)C2CSC3(C)CCC(=O)N23)c(=O)[nH]c1=O", "note": "(stereo not given)", "inhibition": "28.1% (active)"}, {"compound": "O=C(CCNC(=O)c1ccc([N+](=O)[O-])cc1)NC1CCCCC1", "inhibition": "-0.33% (inactive)"}, {"compound": "COC(=O)Cc1ccc(OCC(=O)NC2CCCC2)cc1", "inhibition": "0.36% (inactive)"}, {"compound": "O=c1ccc2c(-c3ccccc3S(=O)(=O)O)c3ccc(O)c(O)c3oc-2c1O", "inhibition": "82.5% (active)"}, {"compound": "COc1ccc(CN2C/C(=C/c3ccccc3)N3C(=O)C[C@@H](c4ccccc4)N=C23)c(OC)c1", "inhibition": "-0.02% (inactive)"}, {"compound": "CCOC(=O)[C@]12CCCC3=C1N(CCC3)C(=O)[C@@H](CC(=O)N1CCSCC1)C2", "inhibition": "-0.01% (inactive)"}, {"compound": "CCOc1ccc(NC(=O)c2ccc(NC(=O)COC(=O)c3ccc(NC(=O)CC#N)cc3)cc2)cc1", "inhibition": "23.6% (active)"}, {"compound": "O=C(CN1CCCCCC1)Nc1ccc(S(=O)(=O)N2CCCCC2)cc1", "inhibition": "62.1% (active)"}, {"compound": "CCOC(=O)[C@]12CCCCC/C=C\\1N(Cc1ccc(OC)cc1)C(=O)[C@H]2CC(=O)NCc1ccc(C)o1", "inhibition": "-2.03% (inactive)"}, {"compound": "Cc1ccc(C(=O)OCC(=O)NC2CCCCCCC2)cc1C", "inhibition": "0.37% (inactive)"}, {"compound": "COc1ccc(C2NC(=O)N(C)C(C)=C2[N+](=O)[O-])cc1", "note": "(stereo not given)", "inhibition": "0.56% (inactive)"}, {"compound": "CC(=O)c1cc(-c2ccc3ccccc3c2)c(=O)n2c1CCC2", "inhibition": "-1.09% (inactive)"}, {"compound": "CCCC1CCC2(CCCN2CCOC(=O)NCc2ccccc2)CC1", "note": "(stereo not given)", "inhibition": "0.86% (inactive)"}, {"compound": "CCOc1ccc(-n2c(SCC(=O)Nc3cc(C)c(NC(=O)c4ccccc4)cc3OC)nnc2-c2cccc(Cl)c2)cc1", "inhibition": "-1.29% (inactive)"}, {"compound": "Cc1c(C(C)c2ccccc2O)[nH]c2ccccc12", "note": "(stereo not given)", "inhibition": "-2.42% (inactive)"}, {"compound": "O=C(CN1CCN(c2ccc(O)cc2)CC1)Nc1ccc(-c2ccccc2)cc1", "inhibition": "-0.69% (inactive)"}, {"compound": "CCCCCCCCNS(=O)(=O)/C=C/c1cc(C)ccc1CNC(=O)OC(C)(C)C", "inhibition": "-7.08% (inactive)"}, {"compound": "O=C(NC1CCCCN(Cc2cccc(C(F)(F)F)c2)C1=O)c1ccccc1I", "note": "(stereo not given)", "inhibition": "-2.03% (inactive)"}, {"compound": "COc1ccc(Cn2ccc3ccc(-c4ccc5ccn(Cc6ccccc6C)c5c4)cc32)cc1", "inhibition": "-0.92% (inactive)"}, {"compound": "CC(C)CNc1cccc2c1S(=O)(=O)N(Cc1cn(Cc3ccccc3C(F)(F)F)nn1)Cc1ccccc1O2", "inhibition": "1.83% (inactive)"}, {"compound": "CCN(CC)C(=O)CC[C@H]1CC[C@]2(CCCN(Cc3ccc(Cl)cc3)C2)O1", "inhibition": "-2.85% (inactive)"}, {"compound": "CCCCCCN1CCS(=O)(=O)N(Cc2ccc(C(F)(F)F)cc2)C(C(=O)OC)C1", "note": "(stereo not given)", "inhibition": "-2.34% (inactive)"}, {"compound": "OCCN1CCOCCOCCN(CCO)CCN(CCO)CC1", "inhibition": "-0.79% (inactive)"}, {"compound": "COCCCN1C(=O)C(CC(=O)NCc2cccs2)CC(C(=O)N2CCOCC2)=C1C", "note": "(stereo not given)", "inhibition": "0.04% (inactive)"}, {"compound": "Cc1ccc(S(=O)(=O)NCCSC(C)(C)C)cc1", "inhibition": "-0.21% (inactive)"}, {"compound": "Cc1cccc(NC(=O)CSc2nnc(CCCCCNC(=O)OC(C)(C)C)o2)c1C", "inhibition": "34.9% (active)"}]}]}
